High-throughput results (PubChem)
Only some compounds are listed: those with a hit (about 22% of all), similar ones and a draw of the others.
CYP2C9 inhib: inhibitors of human CYP2C9; 20% of 96,000 active; CYP2C9 Supersomes, luciferin-H conversion, luminescence; inhibition, % at 5 µM; AID 777;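 active = blocking of liver enzyme CYP2C9 beyond about 50% at 5 µM, limit read from the data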
Target sequence (P11712 whole entry, looked up): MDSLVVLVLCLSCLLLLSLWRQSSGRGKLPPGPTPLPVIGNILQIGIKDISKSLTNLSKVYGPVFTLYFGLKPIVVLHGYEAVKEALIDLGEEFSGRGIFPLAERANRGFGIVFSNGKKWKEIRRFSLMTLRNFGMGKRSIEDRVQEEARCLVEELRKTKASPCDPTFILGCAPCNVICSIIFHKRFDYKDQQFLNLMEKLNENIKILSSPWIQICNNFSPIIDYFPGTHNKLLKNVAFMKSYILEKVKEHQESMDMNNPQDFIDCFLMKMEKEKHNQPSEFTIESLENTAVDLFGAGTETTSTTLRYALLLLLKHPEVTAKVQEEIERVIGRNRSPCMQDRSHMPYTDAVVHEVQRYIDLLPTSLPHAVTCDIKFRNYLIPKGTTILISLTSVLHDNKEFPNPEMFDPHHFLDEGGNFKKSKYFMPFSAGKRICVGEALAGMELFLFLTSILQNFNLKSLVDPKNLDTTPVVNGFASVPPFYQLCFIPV
F-actin modifier: alters cytoskeleton assembly in HUVEC cells; AID 836; 0.18% of 91,000 active; inhibition, % at 2 µM; HUVEC TNFa F-actin phalloidin imaging, high content;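 active = inhibition above the batch mean plus 3 SD and confirmed as a hit by visual image inspection, cut at about 30% in these data, passing the limit was not always enough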
CYP2C9 act: increases human cytochrome P450 2C9 activity. activation factor at 5 µM. 1.4% of 96,000 active. AID 1024. recombinant CYP2C9, luciferin-H conversion, luminescence; stronger effect = higher value; factor 1 = untreated enzyme, 0 = blocked;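 active = activation factor of 2 or more for CYP2C9 at a 5 µM dose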
CYP2C19 inhib: blocks human cytochrome P450 2C19 | CYP2C19 Supersomes, luciferin-H EGE luminescence, 30 min | inhibition, % at 5 µM | P33261 | 21% of 96,000 active;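 active = CYP2C19 inhibition above a set limit at 5 µM in the primary screen, cut at about 50% in these data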
CYP2C19 activ: activators of human cytochrome P450 2C19. 96,000 tested, under 10 active. P33261. AID 1025. recombinant CYP2C19, luciferin-H EGE luminescence; stronger effect = higher value; 0 = fully inhibited enzyme, 1 = untreated enzyme. activation factor at 5 µM;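 active = activation factor of at least 2 at 5 µM in the primary screen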
E-sel TNF inh: TNF alpha driven E-selectin expression inhibition; inhibition, % at 2 µM; AID 1246; HUVEC TNFa-induced E-selectin immunofluorescence, high content; 0.71% of 120,000 active;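 active = inhibition above the batch mean plus 3 SD, and confirmed as a hit on visual image review, cut at about 43% in these data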
Large screens that a line does not name were inactive.

CC1CN(C(=O)COC(=O)c2ccc(NC(=O)CC#N)cc2)CC(C)O1 (stereo not drawn)	none (no result: CYP2C9 inhib, F-actin modifier, CYP2C9 act, CYP2C19 inhib, CYP2C19 activ)
CN(C)c1ccc(C(=O)OCC(=O)NCC2CCCO2)cc1 (stereo not drawn)	CYP2C19 inhib 82.6 (no result: E-sel TNF inh)
CN(C)c1nc2ccc(OCCN3CCCCC3)cc2s1	none (no result: E-sel TNF inh)
CCCc1cc(Nc2c(C)n(C)n(-c3ccccc3)c2=O)n2c(nc3ccccc32)c1C#N	CYP2C9 inhib 62
COc1cc(C2C(C(=O)c3ccco3)=C(O)C(=O)N2Cc2cccnc2)cc(OC)c1OC (stereo not drawn)	none
O=C1NCC(c2ccccc2)C1C(=O)N/N=C/c1ccc(Cl)s1 (stereo not drawn)	none (no result: CYP2C9 inhib, F-actin modifier, CYP2C9 act, CYP2C19 inhib, CYP2C19 activ)
O=C(Nc1ccccc1[N+](=O)[O-])c1nc[nH]c1C(=O)NCCO	none
CCCCn1nc(C(=O)N[C@@H](CCSC)c2nc3ccccc3[nH]2)c2ccccc2c1=O	CYP2C9 inhib 90, CYP2C19 inhib 62
O=C1c2ccccc2S(=O)(=O)N1Cc1nnc(-c2ccccc2Br)o1	none (no result: CYP2C9 inhib, CYP2C9 act, CYP2C19 inhib, CYP2C19 activ)
COc1ccc(-c2nnc(SCC(=O)c3cc(C)n(Cc4cccs4)c3C)o2)cc1	CYP2C9 inhib 78, CYP2C19 inhib 80
Cc1ccc(-n2nc(C)c3c2OC(N)=C(C#N)C3c2ccncc2)cc1 (stereo not drawn)	none (no result: E-sel TNF inh)
N/C(CSc1nc(-c2ccccc2)c(-c2ccccc2)o1)=N\O	none
CCc1ccc2c(c1)cc(CN(C(=S)Nc1cccc(C)c1)C1CC1)c1nnnn12	CYP2C9 inhib 68
O=C(c1ccccc1)c1ccc(N2CCOCC2)c(F)c1	CYP2C19 inhib 67 (no result: E-sel TNF inh)
Cc1cccc(NC(=O)CN2CCN(CC(=O)Nc3cccc(C)c3)CC2)c1	none (no result: E-sel TNF inh)
CCC(=O)N1CCN(c2nc(-c3ccccc3)c3c(c2C#N)CCCC3)CC1	CYP2C9 inhib 69, CYP2C19 inhib 83
Cc1nn(C)c(C(=O)Nc2ccn(Cc3c(F)c(F)cc(F)c3F)n2)c1[N+](=O)[O-]	none
COC(=O)c1c(NC(=O)C2COc3ccccc3O2)sc2c1CCN(Cc1ccccc1)C2 (stereo not drawn)	E-sel TNF inh 63 (no result: CYP2C9 inhib, F-actin modifier, CYP2C9 act, CYP2C19 inhib, CYP2C19 activ)
COC(=O)CC1Oc2ccccc2N(Cc2ccccc2)C1=O (stereo not drawn)	CYP2C9 inhib 55, CYP2C19 inhib 90 (no result: F-actin modifier)
CCN(CC)S(=O)(=O)c1ccc(Cl)c(C(=O)Nc2nnc(C)s2)c1	CYP2C9 inhib 80.5 (no result: F-actin modifier)
O=C(CCC(=O)c1ccc(F)cc1)Nc1cccnc1	none (no result: CYP2C9 inhib, CYP2C9 act, CYP2C19 inhib, CYP2C19 activ)
S=C(NCCSCc1ccccc1Cl)Nc1ccccc1	CYP2C19 inhib 96
O=C(O)Cc1ccc(Oc2ncc(C(F)(F)F)cc2Cl)cc1	none (no result: CYP2C9 inhib, F-actin modifier, CYP2C9 act, CYP2C19 inhib, CYP2C19 activ)
COc1ccc(S(=O)(=O)Cc2ccc(C(=O)N3CCN(c4cccc(C)c4C)CC3)o2)cc1	CYP2C9 inhib 75.8, CYP2C19 inhib 55.5 (no result: F-actin modifier)
CCOc1ccc(-n2c(SCC(=O)NCc3ccco3)nnc2-c2c[nH]c3ccccc23)cc1	CYP2C9 inhib 60 (no result: E-sel TNF inh)
O=C(N1CCCCC1)N1CCN(S(=O)(=O)c2ccc(Cl)cc2)CC1	none (no result: CYP2C9 inhib, F-actin modifier, CYP2C9 act, CYP2C19 inhib, CYP2C19 activ)
Cc1cc(NC(=O)C(C)Oc2ccc(Cl)cc2Cl)n(-c2ccccc2)n1 (stereo not drawn)	CYP2C9 inhib 63, CYP2C19 inhib 75
Cc1ccccc1CN1C2=NCCCN2c2ccccc21	none
O=C(Cc1c(F)cccc1Cl)Nc1ccon1	CYP2C9 inhib 77.9
O=C(CSc1nnc(-c2ccc(S(=O)(=O)N3CCCC3)cc2)o1)N1CCCC1	none (no result: CYP2C9 inhib, CYP2C9 act, CYP2C19 inhib, CYP2C19 activ)
COCCN(C(=O)c1ccccc1OC)c1nnc(C)s1	none (no result: CYP2C9 inhib, F-actin modifier, CYP2C9 act, CYP2C19 inhib, CYP2C19 activ)
Cc1cccc(/C=N\Nc2nnc(-c3ccccc3)c(=O)[nH]2)c1	none (no result: CYP2C9 inhib, F-actin modifier, CYP2C9 act, CYP2C19 inhib, CYP2C19 activ)
Cc1ccc(SCc2[nH]nc3c2C(c2cccnc2)C(C#N)=C(N)O3)cc1 (stereo not drawn)	CYP2C9 inhib 77.5
CCN(Cc1ccncc1)S(=O)(=O)c1ccc(C(C)=O)cc1	CYP2C9 inhib 87, CYP2C19 inhib 91 (no result: F-actin modifier)
COc1ccc(Oc2nc(-c3ccccc3)ncc2S(=O)(=O)c2ccccc2)cc1	none
CC(C(=O)NCc1ccc2c(c1)OCO2)N1c2cccc3cccc(c23)S1(=O)=O (stereo not drawn)	CYP2C9 act 2.7, CYP2C19 inhib 82
Cc1cc(NC(=O)CCC(=O)N(Cc2ccco2)C(C(=O)NC2CCCCC2)c2ccccc2)no1 (stereo not drawn)	none (no result: CYP2C9 inhib, CYP2C9 act, CYP2C19 inhib, CYP2C19 activ)
COc1ccc(CCn2c(C)cc(C(=O)CSc3nnnn3-c3ccccc3)c2C)cc1	CYP2C9 act 2.4
N#Cc1c(N2CCOCC2)nc(-c2ccco2)c2c1CCCC2	CYP2C9 inhib 67
O=C(COc1ccccc1)Nc1ccc(-c2nnc(-c3ccco3)o2)cc1	none
COc1ccc(NC(=O)C2CCCN(S(=O)(=O)c3ccc4c(c3)oc(=O)n4C)C2)c(OC)c1 (stereo not drawn)	CYP2C19 inhib 51.4 (no result: E-sel TNF inh)
CCOC(=O)C(C)Sc1nc(C2CC2)cc(C(F)(F)F)c1C#N (stereo not drawn)	none
COc1ccc2c(c1)CCc1c(C(=O)Nc3ccn(Cc4ccc(C)cc4)n3)noc1-2	none (no result: E-sel TNF inh)
O=C(NCCc1ccccc1)c1ccc2nc(-c3ccco3)c(-c3ccco3)nc2c1	CYP2C9 inhib 98, CYP2C19 inhib 94
COc1ccc(C2=NN(C(C#N)c3ccc(OC)c(OC)c3)C(c3ccccc3)C2)cc1 (stereo not drawn)	CYP2C9 inhib 68
COc1cccc(N2CCN(CC(=O)c3c[nH]c4ccc(OC)cc34)CC2C)c1 (stereo not drawn)	CYP2C9 inhib 50
Cc1nn(Cc2ccc(Cl)c(Cl)c2)c(C)c1NC(=O)c1cn(-c2ccccc2)nc1-c1ccccc1	CYP2C9 inhib 90
Cc1ccc(S(=O)(=O)N2CCOCC2)cc1NC(=O)COc1ccc(-c2nnco2)cc1	none (no result: CYP2C9 inhib, F-actin modifier, CYP2C9 act, CYP2C19 inhib, CYP2C19 activ)
Cc1nc2cc(Cl)ccc2n1-c1ccccc1	CYP2C19 inhib 80.1
CCOn1c(=O)c(-c2cccs2)[n+]([O-])c2ccccc21	CYP2C9 inhib 52.8, CYP2C19 inhib 57.5
O=C(Cc1cccs1)Nc1ccc2c(c1)C(=O)OC2	none
Cc1ccc(-c2noc(CCC(=O)NCCCN3CCN(c4cccc(Cl)c4)CC3)n2)cc1	CYP2C9 inhib 74
O=c1c2c(n3cnnc3n1-c1ccccc1)-c1ccccc1CC21CCCC1	none (no result: CYP2C9 inhib, F-actin modifier, CYP2C9 act, CYP2C19 inhib, CYP2C19 activ)
Cc1ccc(C)c2[nH]c(=O)c(CCNC(=O)c3ccc4c(c3)OCO4)cc12	none
CCOC(=O)N1CCN(Cc2nc3c(c(=O)[nH]c(=O)n3C)n2Cc2ccccc2C)CC1	none
Cc1cccc2cc(CN(Cc3ccco3)C(=O)c3ccncc3)c(=O)[nH]c12	CYP2C9 inhib 94, CYP2C19 inhib 98
Cn1c(SCC(=O)NCc2ccco2)nnc1-c1c[nH]c2ccccc12	CYP2C19 inhib 52 (no result: F-actin modifier, E-sel TNF inh)
COc1ccc(NC(=O)CSc2nccn2-c2ccccc2)cc1	CYP2C9 inhib 69, CYP2C19 inhib 86
Fc1ccccc1N1CCN(c2nc3ccccc3n3nnnc23)CC1	none (no result: F-actin modifier)
N#CC1=C(N)Oc2n[nH]c(-c3ccncc3)c2C1c1ccsc1 (stereo not drawn)	CYP2C9 inhib 88.7
CCCCOc1ccc(N2C(=O)CC(N(O)c3ccccc3)C2=O)cc1 (stereo not drawn)	none
COc1ccc(NS(=O)(=O)c2ccc3c(c2)Cc2ccccc2-3)cn1	CYP2C9 inhib 88
O=C(NCC(c1cccs1)N1CCOCC1)c1ccccc1NS(=O)(=O)c1ccc(Cl)c([N+](=O)[O-])c1 (stereo not drawn)	none (no result: CYP2C9 inhib, F-actin modifier, CYP2C9 act, CYP2C19 inhib, CYP2C19 activ)
COc1ccc2c(c1OC)C(=O)N1N=C(c3ccc(O)cc3)CC21 (stereo not drawn)	CYP2C9 act 2.4
O=C(c1ccccc1-c1nc(-c2ccccc2)no1)N1CCCC1	none (no result: CYP2C9 inhib, CYP2C9 act, CYP2C19 inhib, CYP2C19 activ)
COCCNC(=O)C1CCCN(c2ncccn2)C1 (stereo not drawn)	none
Cc1ccc(-c2cc(C(=O)Nc3cc(C)on3)c3ccccc3n2)c(C)c1	CYP2C9 inhib 77.4 (no result: E-sel TNF inh)
